Source: PubChem BioAssay AID1210 (NMMLSC, 2008)
A number with no mark means an inactive call.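 How the source made its calls: active means blocks over 70% of labeled estradiol binding at 10 µM, or over a set limit at 100 nM; inactive means the rest.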

biological target: Estrogen receptor beta (Homo sapiens) (UniProt Q92731); experiment: ERbeta ligand binders by competition, primary screen, cell-based, Cos7 ERbeta-GFP, flow cytometry (AID 1210); conditions: fluorescent estrogen binding, at 10 µM, active compounds read high;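 further: 0% = DMSO vehicle wells and 100% = complete loss of labeled estradiol signal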
Sequence (Q92731 whole entry, looked up): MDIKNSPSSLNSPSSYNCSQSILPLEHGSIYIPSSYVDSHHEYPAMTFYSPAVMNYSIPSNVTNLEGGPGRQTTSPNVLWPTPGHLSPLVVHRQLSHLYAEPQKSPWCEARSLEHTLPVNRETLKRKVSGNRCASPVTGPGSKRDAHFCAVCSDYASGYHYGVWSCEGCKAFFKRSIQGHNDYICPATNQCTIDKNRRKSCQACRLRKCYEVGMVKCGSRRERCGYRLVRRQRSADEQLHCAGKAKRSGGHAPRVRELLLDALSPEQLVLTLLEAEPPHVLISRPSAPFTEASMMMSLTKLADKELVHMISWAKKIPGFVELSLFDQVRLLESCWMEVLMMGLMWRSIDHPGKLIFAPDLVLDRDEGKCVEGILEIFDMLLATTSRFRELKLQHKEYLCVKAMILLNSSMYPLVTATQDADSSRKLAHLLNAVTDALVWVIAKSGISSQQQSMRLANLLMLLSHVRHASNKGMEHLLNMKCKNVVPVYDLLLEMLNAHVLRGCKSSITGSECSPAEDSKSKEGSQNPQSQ

Structure (SMILES) | inhibition [%]
O=C(O)c1ccc2c(c1)C1C=CCC1C(c1cccc([N+](=O)[O-])c1)N2 (stereo not drawn) | 33
CC12CCCCC1(O)[N+](=O)C1=C(CCCC1)N2[O-] (stereo not drawn) | 0
Cc1cccc2cc(C(c3nnnn3C(C)(C)C)N(Cc3ccco3)CC3CCCO3)c(=O)[nH]c12 (stereo not drawn) | 18
COc1ccc2c(c1)C1OCCC1C(c1ccco1)N2 (stereo not drawn) | 39
CCOc1ccccc1-c1nc(-c2ccc(NC(=O)c3ccc(Br)o3)cc2)no1 | 37
CCCCOC(=O)c1c(C)oc2ccc(NS(=O)(=O)c3ccc4c5c(cccc35)C(=O)N4)cc12 | 43
Cn1c(-c2ccc(N)cc2)nc2ccccc21 | 24
Cc1ccc2c(c1C)NC(C(=O)O)C1CC=CC21 (stereo not drawn) | 3
COc1cccc2c1NC(C(=O)O)C1CC=CC21 (stereo not drawn) | 15
COc1cc2c(c([N+](=O)[O-])c1)NC(c1ccc(Br)cc1)C1CC=CC21 (stereo not drawn) | 8
CC(Nc1ccc(N2CCNCC2)cc1[N+](=O)[O-])C12CC3CC(CC(C3)C1)C2 (stereo not drawn) | 15
CCOC(=O)c1ccc2c(c1)C1C=CCC1C(c1cccc([N+](=O)[O-])c1)N2 (stereo not drawn) | 6
Cc1ccn2c(NCc3ccc4c(c3)OCO4)c(-c3ccc(O)cc3)nc2c1 | 41
Nc1nc2c(s1)CCc1c-2cnn1-c1ccccc1 | 50
O=C(O)C1Nc2c(C(=O)N3CCOCC3)cccc2C2C=CCC12 (stereo not drawn) | 45
O=C(O)c1ccc2c(c1)-c1nc3ccccc3n1C2=O | 0
O=C(NCc1ccco1)c1cc2cc3ccc(Cl)cc3nc2o1 | 14
COc1cc(C2C3C(C)N(C)C(=O)N(C)C3N(C)C(=O)N2C)ccc1O (stereo not drawn) | 12
COc1cc(C2CC(=O)Nc3c2ccc2ccccc32)cc(Cl)c1O (stereo not drawn) | 19

Structure (SMILES) | inhibition [%]
Cc1nc2ccccc2n1-c1cc(C(C)(C)C)c(O)c(C(C)(C)C)c1 | 16
CCNC(=O)N1c2ccc(OCC)cc2C(C)=CC1(C)C | 15
CC(=O)c1ccc(N2Cc3ccccc3C2)cc1 | 19
CCCC1Nc2ccc(C(=O)O)cc2C2C=CCC12 (stereo not drawn) | 44
CC(C)C1CC(CCNCc2ccc3c(c2)OCO3)(c2ccccc2)CCO1 (stereo not drawn) | 45
CCc1oc2c(C)c(O)ccc2c(=O)c1-c1ccc2ccccc2n1 | 39
O=c1oc2cc(O)ccc2c2c1CCC2 | 8
Cc1nn(-c2ccccc2)c2sc(C#N)c(N)c12 | 6
COc1ccc(C2(CNCC(N)=O)CCCC2)cc1OC | 7
CCOC(=O)c1ccc2c(c1)C1C=CCC1C(C(=O)O)N2 (stereo not drawn) | 36
Cc1noc(C)c1S(=O)(=O)N(CC(=O)O)c1ccc2c(c1)OCO2 | 31
CCOc1cc2c(c([N+](=O)[O-])c1)NC(c1ccc(Cl)cc1)C1CC=CC21 (stereo not drawn) | 16
COc1cc(/C=N/N2CCN(C3c4ccccc4-c4ccccc43)CC2)cc(OC)c1O | 12
CCc1cc2c3c(c(=O)oc2cc1OCC(=O)OC)CCCC3 | 15
CC(C)C1Nc2ccc(C(=O)O)cc2C2C=CCC21 (stereo not drawn) | 35
CCCCCCc1cc2c3c(c(=O)oc2cc1OCC(=O)OC)CCC3 | 20
O=C(O)c1cc(-c2ccco2)nc2ccccc12 | 14
CC(=O)Oc1ccc(C2Nc3c(C(=O)O)ccc([N+](=O)[O-])c3C3C=CCC32)cc1 (stereo not drawn) | 56
O=c1oc2cc(O)c(Cl)cc2c2c1CCCC2 | 8
